Of roughly 7,900 targets only a part is listed; those with a hit were picked by preference. About 0.6% of all pairs of compound and target were hits. Unmarked numbers belong to inactive results.
Key:
Test in all cases: log2 fold change, soluble protein after heating vs DMSO (PISA); higher = thermal stabilisation; K562 cells, 10 uM, 30 min; active = over 0.2 and 3.5 SD of the protein, either way, in both replicates (recomputed)
saracatinib = compound: CN1CCN(CCOc2cc(OC3CCOCC3)c3c(Nc4c(Cl)ccc5c4OCO5)ncnc3c2)CC1 [saracatinib]
Summary of the method: (§1)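 Quantification of soluble protein used TMTpro 16plex LC-MS/MS, with channel sums equalised. Samples were the supernatant after 21,000xg for 90 min of pooled aliquots from K562 cells (2×10^6 cells/mL) treated with 10 μM compound for 30 min, heated for 3 min over 48°C-58°C, and extracted in PBS with 0.5% NP-40 at 4°C. Values, from duplicates, describe thermal stability against control samples on a log2 fold-change scale.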

sotrastaurin = compound: CN1CCN(c2nc(C3=C(c4c[nH]c5ccccc45)C(=O)NC3=O)c3ccccc3n2)CC1 [sotrastaurin]
Summary of the method: as §1

alvocidib = compound: CN1CC[C@H](c2c(O)cc(O)c3c(=O)cc(-c4ccccc4Cl)oc23)[C@H](O)C1 [alvocidib]
Summary of the method: as §1

Tubastatin A = compound: CN1CCc2c(c3ccccc3n2Cc2ccc(C(=O)NO)cc2)C1 [Tubastatin A]
Summary of the method: as §1

[1] = compound: CNC(=O)C1=CC=CC=C1NC2=NC(=NC=C2Cl)NC3=C(C=C(C=C3)N4CCOCC4)OC
Summary of the method: as §1

defactinib = compound: CNC(=O)c1ccc(Nc2ncc(C(F)(F)F)c(NCc3nccnc3N(C)S(C)(=O)=O)n2)cc1 [defactinib]
Summary of the method: as §1

rucaparib = compound: CNCc1ccc(-c2[nH]c3cc(F)cc4c3c2CCNC4=O)cc1 [rucaparib]
Summary of the method: as §1

[2] = compound: CNc1nc(-c2ccc3c(N)n[nH]c3c2)cc(N2C[C@@H](C(=O)NC3CCCCC3)CC[C@H]2C)n1
Summary of the method: as §1

encorafenib = compound: COC(=O)N[C@@H](C)CNc1nccc(-c2cn(C(C)C)nc2-c2cc(Cl)cc(NS(C)(=O)=O)c2F)n1 [encorafenib]
Summary of the method: as §1

[3] = compound: COC(=O)[C@H](CCSC)NC(=O)C1=C(C=C(C=C1)NC[C@H](CS)N)C2=CC=CC=C2
Summary of the method: as §1

[4] = compound: COC1=CC=C(C=C1)CN2C=CC3=C2C=C(C=C3)C(=O)NO
Summary of the method: as §1

filanesib = compound: CON(C)C(=O)N1N=C(c2cc(F)ccc2F)S[C@@]1(CCCN)c1ccccc1 [filanesib]
Summary of the method: as §1

zotarolimus = compound: CO[C@H]1C[C@@H]2CC[C@@H](C)[C@@](O)(O2)C(=O)C(=O)N2CCCC[C@H]2C(=O)O[C@H]([C@H](C)C[C@@H]2CC[C@H](n3cnnn3)[C@H](OC)C2)CC(=O)[C@H](C)/C=C(\C)[C@@H](O)[C@@H](OC)C(=O)[C@H](C)C[C@H](C)/C=C/C=C/C=C/1C [zotarolimus]
Summary of the method: as §1

idasanutlin = compound: COc1cc(C(=O)O)ccc1NC(=O)[C@@H]1N[C@@H](CC(C)(C)C)[C@](C#N)(c2ccc(Cl)cc2F)[C@H]1c1cccc(Cl)c1F [idasanutlin]
Summary of the method: as §1

alisertib = compound: COc1cc(Nc2ncc3c(n2)-c2ccc(Cl)cc2C(c2c(F)cccc2OC)=NC3)ccc1C(=O)O [alisertib]
Summary of the method: as §1

[5] = compound: COc1cc2nc(-c3cc(F)ccc3O)nc(N[C@@H]3CNC[C@H]3C(C)(C)O)c2cc1OC
Summary of the method: as §1

gefitinib = compound: COc1cc2ncnc(Nc3ccc(F)c(Cl)c3)c2cc1OCCCN1CCOCC1 [gefitinib]
Summary of the method: as §1

[6] = compound: COc1cccc2cc(-c3nc([C@H]4CC[C@H](C(=O)O)CC4)n4ncnc(N)c34)[nH]c12
Summary of the method: as §1

lapatinib = compound: CS(=O)(=O)CCNCc1ccc(-c2ccc3ncnc(Nc4ccc(OCc5cccc(F)c5)c(Cl)c4)c3c2)o1 [lapatinib]
Summary of the method: as §1

pictilisib = compound: CS(=O)(=O)N1CCN(Cc2cc3nc(-c4cccc5[nH]ncc45)nc(N4CCOCC4)c3s2)CC1 [pictilisib]
Summary of the method: as §1

Chain of UniProt Q96DM3 (Q96DM3 whole entry, looked up): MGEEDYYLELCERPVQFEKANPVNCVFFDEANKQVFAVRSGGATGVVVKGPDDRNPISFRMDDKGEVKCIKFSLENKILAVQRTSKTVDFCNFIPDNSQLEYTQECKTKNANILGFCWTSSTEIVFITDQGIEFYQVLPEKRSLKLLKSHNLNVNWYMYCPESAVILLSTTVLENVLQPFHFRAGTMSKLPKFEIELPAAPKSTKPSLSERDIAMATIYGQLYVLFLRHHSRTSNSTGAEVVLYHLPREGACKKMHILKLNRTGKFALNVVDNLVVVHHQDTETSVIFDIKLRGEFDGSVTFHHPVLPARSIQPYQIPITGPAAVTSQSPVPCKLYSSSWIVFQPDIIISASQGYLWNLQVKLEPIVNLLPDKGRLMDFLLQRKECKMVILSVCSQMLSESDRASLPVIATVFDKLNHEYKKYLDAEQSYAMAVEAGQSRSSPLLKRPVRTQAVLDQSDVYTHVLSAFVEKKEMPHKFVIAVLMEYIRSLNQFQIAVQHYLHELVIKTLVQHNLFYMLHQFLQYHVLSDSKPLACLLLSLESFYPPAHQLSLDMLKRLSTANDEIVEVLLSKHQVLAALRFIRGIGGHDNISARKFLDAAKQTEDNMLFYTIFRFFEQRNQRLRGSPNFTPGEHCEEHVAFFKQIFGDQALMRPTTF
Chain of UniProt Q9NTJ5 (Q9NTJ5 whole entry, looked up): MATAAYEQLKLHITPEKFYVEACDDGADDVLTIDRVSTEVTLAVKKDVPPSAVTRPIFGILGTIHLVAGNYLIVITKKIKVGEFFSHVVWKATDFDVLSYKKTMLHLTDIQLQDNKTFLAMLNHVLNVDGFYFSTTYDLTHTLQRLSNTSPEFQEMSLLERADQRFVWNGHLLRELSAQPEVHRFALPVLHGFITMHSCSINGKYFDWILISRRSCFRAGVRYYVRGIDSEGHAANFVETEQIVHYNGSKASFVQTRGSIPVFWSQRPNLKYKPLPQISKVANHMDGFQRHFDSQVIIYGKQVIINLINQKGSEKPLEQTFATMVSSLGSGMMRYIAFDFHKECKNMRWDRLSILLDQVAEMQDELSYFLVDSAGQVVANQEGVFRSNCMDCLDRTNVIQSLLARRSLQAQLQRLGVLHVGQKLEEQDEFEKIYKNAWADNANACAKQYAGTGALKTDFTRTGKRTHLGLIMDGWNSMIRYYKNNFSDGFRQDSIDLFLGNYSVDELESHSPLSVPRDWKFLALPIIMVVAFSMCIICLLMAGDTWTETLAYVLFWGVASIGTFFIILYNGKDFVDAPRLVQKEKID
Chain of UniProt Q5JTH9 (Q5JTH9 whole entry, looked up): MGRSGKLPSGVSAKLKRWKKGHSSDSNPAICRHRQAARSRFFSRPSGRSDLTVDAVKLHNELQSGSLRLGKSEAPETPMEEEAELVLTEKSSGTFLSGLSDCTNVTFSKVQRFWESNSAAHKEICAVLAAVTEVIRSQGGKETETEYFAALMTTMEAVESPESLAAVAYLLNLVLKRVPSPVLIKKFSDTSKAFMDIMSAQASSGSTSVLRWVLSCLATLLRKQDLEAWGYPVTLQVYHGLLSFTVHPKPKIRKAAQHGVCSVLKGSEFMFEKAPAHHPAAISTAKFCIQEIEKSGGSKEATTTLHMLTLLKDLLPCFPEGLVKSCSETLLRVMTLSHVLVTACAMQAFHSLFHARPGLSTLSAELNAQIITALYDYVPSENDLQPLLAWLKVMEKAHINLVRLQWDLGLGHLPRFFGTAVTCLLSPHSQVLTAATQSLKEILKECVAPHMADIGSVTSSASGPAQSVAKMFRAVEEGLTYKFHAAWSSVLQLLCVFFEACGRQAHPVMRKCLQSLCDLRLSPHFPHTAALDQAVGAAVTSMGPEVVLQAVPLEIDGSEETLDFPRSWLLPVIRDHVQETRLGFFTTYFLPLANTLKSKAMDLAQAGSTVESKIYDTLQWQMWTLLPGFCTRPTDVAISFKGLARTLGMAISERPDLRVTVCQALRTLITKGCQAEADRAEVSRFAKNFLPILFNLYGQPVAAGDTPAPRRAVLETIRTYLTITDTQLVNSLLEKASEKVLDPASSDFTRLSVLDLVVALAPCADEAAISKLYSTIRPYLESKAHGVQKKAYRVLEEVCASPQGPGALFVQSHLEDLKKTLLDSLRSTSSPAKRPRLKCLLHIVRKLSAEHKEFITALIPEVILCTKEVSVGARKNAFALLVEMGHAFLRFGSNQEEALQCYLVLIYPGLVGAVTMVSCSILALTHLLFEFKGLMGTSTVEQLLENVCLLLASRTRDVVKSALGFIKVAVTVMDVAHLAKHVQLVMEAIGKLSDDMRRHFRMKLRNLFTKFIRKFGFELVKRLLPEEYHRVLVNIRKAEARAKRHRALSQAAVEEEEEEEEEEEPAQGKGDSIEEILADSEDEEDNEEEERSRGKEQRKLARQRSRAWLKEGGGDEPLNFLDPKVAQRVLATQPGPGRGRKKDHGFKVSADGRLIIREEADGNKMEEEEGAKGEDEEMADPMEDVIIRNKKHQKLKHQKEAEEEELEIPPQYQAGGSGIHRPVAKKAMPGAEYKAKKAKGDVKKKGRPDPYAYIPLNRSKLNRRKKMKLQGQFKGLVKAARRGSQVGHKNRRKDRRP
Chain of UniProt O75792 (O75792 whole entry, looked up): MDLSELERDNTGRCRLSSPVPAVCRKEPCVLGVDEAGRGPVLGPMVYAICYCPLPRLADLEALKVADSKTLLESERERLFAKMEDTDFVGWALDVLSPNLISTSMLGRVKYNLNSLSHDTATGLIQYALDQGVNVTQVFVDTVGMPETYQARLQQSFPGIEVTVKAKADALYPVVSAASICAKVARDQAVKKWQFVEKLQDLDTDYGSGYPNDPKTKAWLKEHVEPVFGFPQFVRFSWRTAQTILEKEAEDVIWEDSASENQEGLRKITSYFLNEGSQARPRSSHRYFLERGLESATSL
Chain of UniProt Q8N0T1 (Q8N0T1 whole entry, looked up): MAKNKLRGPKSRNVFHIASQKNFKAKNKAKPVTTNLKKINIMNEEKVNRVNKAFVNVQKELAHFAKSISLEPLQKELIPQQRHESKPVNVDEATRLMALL
Chain of UniProt Q99496 (Q99496 whole entry, looked up): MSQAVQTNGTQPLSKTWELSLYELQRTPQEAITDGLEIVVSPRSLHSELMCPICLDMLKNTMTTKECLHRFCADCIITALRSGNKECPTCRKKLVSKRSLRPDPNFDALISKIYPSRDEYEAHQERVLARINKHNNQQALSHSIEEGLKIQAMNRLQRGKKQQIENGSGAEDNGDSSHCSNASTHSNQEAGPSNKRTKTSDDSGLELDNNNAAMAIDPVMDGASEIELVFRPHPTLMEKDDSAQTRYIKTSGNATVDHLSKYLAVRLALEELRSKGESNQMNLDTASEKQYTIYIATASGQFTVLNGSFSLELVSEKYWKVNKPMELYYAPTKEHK
Chain of UniProt P11233 (P11233 whole entry, looked up): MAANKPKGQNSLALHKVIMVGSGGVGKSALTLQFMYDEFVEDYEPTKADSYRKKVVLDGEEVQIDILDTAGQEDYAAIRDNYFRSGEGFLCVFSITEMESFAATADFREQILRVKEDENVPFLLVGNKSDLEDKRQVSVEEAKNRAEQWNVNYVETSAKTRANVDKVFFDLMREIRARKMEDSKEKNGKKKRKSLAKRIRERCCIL
Chain of UniProt Q13546 (Q13546 whole entry, looked up): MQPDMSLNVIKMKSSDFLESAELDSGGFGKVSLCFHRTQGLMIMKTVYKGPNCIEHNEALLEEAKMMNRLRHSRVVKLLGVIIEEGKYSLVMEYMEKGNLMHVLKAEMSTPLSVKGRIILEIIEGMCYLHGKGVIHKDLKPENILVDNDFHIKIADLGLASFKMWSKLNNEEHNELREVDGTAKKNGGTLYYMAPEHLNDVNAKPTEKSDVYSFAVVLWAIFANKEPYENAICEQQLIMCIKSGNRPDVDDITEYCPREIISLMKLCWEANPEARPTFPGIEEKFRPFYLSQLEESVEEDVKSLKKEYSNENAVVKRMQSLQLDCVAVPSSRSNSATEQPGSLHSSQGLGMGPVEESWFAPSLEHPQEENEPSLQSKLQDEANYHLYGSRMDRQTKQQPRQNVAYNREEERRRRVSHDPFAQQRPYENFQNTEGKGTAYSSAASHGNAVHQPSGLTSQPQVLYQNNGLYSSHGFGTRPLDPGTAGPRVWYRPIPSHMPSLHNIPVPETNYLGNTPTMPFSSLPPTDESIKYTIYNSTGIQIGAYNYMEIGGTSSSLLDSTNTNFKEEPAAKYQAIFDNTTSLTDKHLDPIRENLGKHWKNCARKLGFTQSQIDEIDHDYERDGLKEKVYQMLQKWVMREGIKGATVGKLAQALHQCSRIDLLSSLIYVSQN
Chain of UniProt O14796 (O14796 whole entry, looked up): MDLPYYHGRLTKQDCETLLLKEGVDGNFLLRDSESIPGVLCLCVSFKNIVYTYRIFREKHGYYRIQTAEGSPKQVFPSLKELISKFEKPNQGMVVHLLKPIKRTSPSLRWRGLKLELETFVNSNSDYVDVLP
Chain of UniProt Q8N5L8 (Q8N5L8 whole entry, looked up): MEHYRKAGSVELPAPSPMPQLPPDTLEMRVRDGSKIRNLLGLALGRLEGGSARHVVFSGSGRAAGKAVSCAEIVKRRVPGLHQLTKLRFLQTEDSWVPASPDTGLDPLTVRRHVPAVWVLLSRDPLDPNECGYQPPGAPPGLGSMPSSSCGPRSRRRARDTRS

Target | log2 fold change (saracatinib) | log2 fold change (sotrastaurin) | log2 fold change (alvocidib) | log2 fold change (Tubastatin A) | log2 fold change [1] | log2 fold change (defactinib) | log2 fold change (rucaparib) | log2 fold change [2] | log2 fold change (encorafenib) | log2 fold change [3] | log2 fold change [4] | log2 fold change (filanesib) | log2 fold change (zotarolimus) | log2 fold change (idasanutlin) | log2 fold change (alisertib) | log2 fold change [5] | log2 fold change (gefitinib) | log2 fold change [6] | log2 fold change (lapatinib) | log2 fold change (pictilisib)
RBIS (UniProt Q8N0T1) | 0.054 | -0.002 | 0.059 | 0.037 | -0.026 | 0.058 | -0.048 | -0.037 | 0.022 | 0.03 | -0.069 | 0.077 | -0.075 | 0.061 | -0.053 | -0.018 | -0.056 | -0.012 | 0.012 | -0.04
RPP25L (UniProt Q8N5L8) | -0.079 | -0.087 | 0.061 | 0.026 | 0.062 | 0.002 | -0.032 | -0.158 | 0.014 | 0.058 | 0.107 | 0.012 | -0.002 | 0.069 | -0.093 | -0.12 | 0.054 | -0.068 | 0.042 | -0.052
RRP12 (UniProt Q5JTH9) | -0.024 | -0.118 | 0.233 | 0.125 | -0.057 | -0.006 | 0.183 | -0.005 | 0.138 | 0.076 | -0.03 | 0.288 | -0.046 | 0.032 | 0.204 | 0.222 | -0.104 | -0.222 | -0.128 | 0.032
ROCK2 (UniProt O75116) | 0.02 | -0.096 | -0.01 | -0.001 | -0.062 | -0.097 | -0.027 | 0.212 | 0.042 | -0.003 | -0.009 | -0.006 | 0.023 | 0 | 0.072 | 0.135 | 0.045 | -0.038 | -0.029 | 0.071
RIPK1 (UniProt Q13546) | -0.197 | -0.208 | -0.047 | 0.017 | 0.191 | 0.028 | 0.161 | 0.212 | 0.073 | -0.097 | 0 | 0.049 | 0.098 | 0.022 | -0.052 | 0.032 | 0.043 | -0.214 | 0.055 | 0.027
RPS4X (UniProt P62701) | -0.164 | -0.017 | 0.247 | 0.123 | 0.063 | 0.302 | 0.185 | 0.089 | 0.08 | 0.014 | -0.059 | 0.314 | -0.001 | 0.148 | -0.099 | -0.038 | -0.048 | -0.222 | 0.102 | -0.155
RNASEH2A (UniProt O75792) | -0.071 | 0.029 | -0.107 | 0.033 | 0.029 | 0.117 | 0.018 | 0.033 | -0.003 | 0.096 | 0.029 | -0.005 | 0.034 | -0.007 | -0.016 | 0.049 | -0.013 | 0.031 | -0.029 | 0.234
RNF2 (UniProt Q99496) | 0.025 | -0.105 | -0.149 | 0.111 | 0.091 | -0.029 | -0.054 | -0.059 | 0.003 | 0.1 | -0.104 | 0.023 | 0 | -0.01 | -0.105 | -0.04 | 0.106 | 0.039 | 0.011 | 0.099
SH2D1B (UniProt O14796) | -1 (active) | 0.05 | -0.029 | -0.046 | -0.214 | -0.06 | 0.045 | -0.026 | 0.295 | 0.242 | 0.129 | 0.086 | -0.037 | 0.117 | -0.075 | 0.072 | -0.078 | 0.236 | 0.053 | -0.004
SLC1A5 (UniProt Q15758) | 0 | 0.064 | -0.027 | -0.023 | -0.09 | -0.01 | -0.015 | 0.033 | -0.045 | 0.058 | -0.048 | 0.071 | -0.052 | 0.031 | -0.126 | 0.058 | 0.023 | 0.095 | -0.01 | 0.024
SACM1L (UniProt Q9NTJ5) | 0.004 | 0.003 | -0.098 | -0.026 | 0.042 | -0.08 | -0.062 | 0.007 | 0.034 | -0.046 | 0.044 | -0.081 | 0.029 | -0.027 | -0.05 | -0.039 | 0.086 | 0.023 | 0.028 | -0.038
RALA (UniProt P11233) | 0.203 (active) | 0.05 | 0.013 | -0.008 | -0.045 | 0.017 | 0.002 | 0.086 | 0.033 | 0.004 | 0.348 (active) | -0.025 | 0.035 | -0.019 | -0.066 | -0.066 | 0.004 | 0.053 | 0.025 | -0.099
RMC1 (UniProt Q96DM3) | -0.002 | -0.01 | -0.105 | 0.007 | 0.014 | -0.041 | 0.029 | 0.014 | -0.013 | -0.018 | -0.002 | -0.058 | -0.015 | -0.047 | -0.059 | -0.006 | 0.045 | 0.044 | -0.029 | -0.105
